# EphB4 antag: antagonists of human EphB4-ephrin-B2 interaction | P54760 | EphB4 LBD / TNYL-RAW-Alexa532 peptide, fluorescence polarization | inhibition, % at 7 µM | actives 0.15% (n = 97,000) | AID 720;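 active = inhibition above the screen-wide mean inhibition plus 3 SD, cut at about 15% in these data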;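 note: 0% = DMSO wells and 100% = excess unlabeled TNYL-RAW peptide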
# Target sequence (P54760 whole entry, looked up, the tested form may be a part): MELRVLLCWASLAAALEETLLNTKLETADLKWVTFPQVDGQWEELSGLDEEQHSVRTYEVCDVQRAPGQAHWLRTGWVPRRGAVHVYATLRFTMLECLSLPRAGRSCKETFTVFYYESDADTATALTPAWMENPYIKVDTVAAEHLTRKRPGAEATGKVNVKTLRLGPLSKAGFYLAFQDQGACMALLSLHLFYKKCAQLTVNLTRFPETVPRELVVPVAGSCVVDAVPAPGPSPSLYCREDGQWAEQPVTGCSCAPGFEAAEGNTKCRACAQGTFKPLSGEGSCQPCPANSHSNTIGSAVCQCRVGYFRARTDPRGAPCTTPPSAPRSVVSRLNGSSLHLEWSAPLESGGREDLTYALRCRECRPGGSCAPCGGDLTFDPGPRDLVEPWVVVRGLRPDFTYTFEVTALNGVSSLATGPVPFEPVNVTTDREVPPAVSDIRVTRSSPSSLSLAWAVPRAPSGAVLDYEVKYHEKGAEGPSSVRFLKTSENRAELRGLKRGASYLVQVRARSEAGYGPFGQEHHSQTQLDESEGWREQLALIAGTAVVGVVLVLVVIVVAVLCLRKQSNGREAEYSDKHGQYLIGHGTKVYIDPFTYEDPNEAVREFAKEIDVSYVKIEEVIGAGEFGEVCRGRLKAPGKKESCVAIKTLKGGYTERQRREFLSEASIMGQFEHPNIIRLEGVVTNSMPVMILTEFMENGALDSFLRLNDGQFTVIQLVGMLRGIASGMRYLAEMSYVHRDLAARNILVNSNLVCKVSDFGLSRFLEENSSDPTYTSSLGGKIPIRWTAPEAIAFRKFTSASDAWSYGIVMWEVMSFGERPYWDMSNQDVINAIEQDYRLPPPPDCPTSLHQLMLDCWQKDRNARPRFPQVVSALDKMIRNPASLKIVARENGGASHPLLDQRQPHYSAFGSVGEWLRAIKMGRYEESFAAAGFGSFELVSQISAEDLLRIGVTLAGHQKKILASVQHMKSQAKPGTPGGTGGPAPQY
# PostGolgi ctrl: inhibits growth of the yeast control strain; inhibition, % at 10 µM; actives 5% (n = 98,000); efflux-deficient yeast background strain, growth absorbance A615, 16 h
# PostGolgi yeast: growth inhibition of a yeast mutant, post-Golgi transport screen; AID 739; actives 0.9% (n = 98,000); post-Golgi transport phenotypic cell assay; inhibition, % at 10 µM;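 note: yeast cells grown in 1536-well plates; yeast grown about 18 h at 30C before absorbance read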
# Calb biofilm kill: kills Candida albicans biofilms. AID 834. actives 0.14% (n = 85,000). inhibition, % at 6 µM. C. albicans biofilm + clotrimazole, Alamar Blue;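 active = inhibition above 20%; inactive = inhibition below 20%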;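 note: preformed 24 hr biofilms exposed to compound for 48 hr; 0% = biofilm without compound and 100% = blank killed by clotrimazole plus chlorhexidine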
# * = called active by the depositor; . = no result given. An excerpt weighted towards active compounds, which were near 5.2% of everything screened. Cut-off read from the data, not from the text of the source, unless noted: active = inhibition above about 30%; inactive = the rest.
SMILES,EphB4 antag,PostGolgi ctrl,PostGolgi yeast,Calb biofilm kill
Cc1cccn2c(=O)c(C=NCc3ccco3)c(Nc3ccc(Cl)cc3)nc12,.,.,.,2
COc1ccc(C2(O)CCN(C(=O)NC3CCCCC3)CC2)cc1,-4,6,5,.
O=C(NCc1ccc2c(c1)OCO2)c1ccc(-n2cnnn2)cc1,-1,1,41*,8
CCCCn1nnnc1SCC(=O)N1CCOCC1,-4,0,4,3
O=c1c2cccc3c2c(nn1CN1CCOCC1)-c1ccccc1-3,-3,2,41*,.
Cc1cc(NC(=O)NC(=O)c2cccc(OC(F)(F)C(F)F)c2)n[nH]1,1,33*,-11,5
Cc1c(Br)cc(C(=O)OC2CCN(C)CC2)c(C)c1C,0,2,-3,7
CC12CCC(c3c(C(=O)Nc4nccs4)nn(-c4ccccc4)c31)C2(C)C (stereo not drawn),-15,1,39*,1
CC1=Nn2c(nc(-c3ccccc3)c2-c2ccccc2)NC(=O)C1Br (stereo not drawn),-1,11,-5,2
CC12CC(c3ccccc3O1)C(C(=O)NCc1ccccc1)C(=O)N2 (stereo not drawn),-9,10,35*,10
CCCCC(CCC(=O)Nc1nccs1)C(=O)O (stereo not drawn),3,1,12,-3
CCCCCCN1C2=NCCN2c2ccccc21,-3,5,32*,4
CCCCc1c(C)c2cc(C)ccc2[nH]c1=O,-1,33*,-3,4
COc1ccc(OC)c(-c2cc(C3CCN(c4cc(Cl)nc(N)n4)CC3)[nH]n2)c1,0,34*,-4,.
C(=N\N1CCN(C2c3ccccc3-c3ccccc32)CC1)/c1ccccn1,0,31*,-9,.
O=c1cc(CN2CCN(S(=O)(=O)c3ccc4c(c3)OCCO4)CC2)c2ccc(O)cc2o1,-1,19,0,.
Cc1ccc2cccnc2c1NC(=S)NC(=O)c1ccccc1,7,12,3,.
O=C(CCC(=O)OCC(=O)c1ccc(F)cc1)NC1CCCCC1,-10,4,40*,6
CSc1cccc(NS(=O)(=O)c2ccc3c(c2)oc(=O)n3C)c1,-3,-3,-10,3
Cc1ccc(CCNC(=O)C2CCCN(c3nc4ccccc4o3)C2)cc1 (stereo not drawn),-12,5,21,7
CC(NC(=O)c1ccc(CS(=O)(=O)c2cccc(C(F)(F)F)c2)o1)c1ccc2c(c1)OCCO2 (stereo not drawn),-1,14,37*,5
CC(c1nnc(SCn2nnc3ccccc3c2=O)n1-c1ccc(Cl)cc1)N(C)C (stereo not drawn),.,18,67*,2
Cc1cc(C)c2nc(N3CCCC(C(=O)N4CCN(c5ncccn5)CC4)C3)sc2c1 (stereo not drawn),-3,67*,-2,4
Cn1c(=O)c2c(nc(N3CCCCCC3)n2Cc2cccc3ccccc23)n(C)c1=O,.,62*,8,1
CC1CN(CCCCOc2ccc(C(C)C)cc2)CC(C)O1 (stereo not drawn),-5,53*,97*,5
SMILES,EphB4 antag,PostGolgi ctrl,PostGolgi yeast,Calb biofilm kill
COc1ccc(NC(=O)OC(C)C)cc1,3,6,6,1
CC(C)n1cc(/C=C(\C#N)S(=O)(=O)c2ccccc2)c2ccccc21,4,36*,0,7
Clc1cccc(Cl)c1CO/N=C/c1c(-c2ccccc2)nc2n1CCS2,5,30*,-3,.
Cc1cc(C)c(S(=O)(=O)N2CCCCC2)c(C)c1-n1ncnn1,3,8,-5,-8
O=S(Cc1ccc(Cl)cc1)CC(O)COc1ccc(Cl)cc1 (stereo not drawn),6,8,0,9
Cc1cc2cc(C)c3nnc(SCC(=O)N4CCCc5ccccc54)n3c2cc1C,2,30*,-5,.
CN(C)c1nc(N2CCN(c3ccc(F)cc3)CC2)c(C#N)c(=O)o1,6,8,1,.
CCN1CCN(S(=O)(=O)c2cccs2)CC1,-3,-6,-2,2
Cc1ccc2nc(SCC(=O)Nc3ccc4sc(C)nc4c3)c(C#N)cc2c1,-5,2,-3,.
Cc1cc(Br)ccc1NC(=O)CN1C(=O)C2C3CC(c4ccccc4)C(C3)C2C1=O (stereo not drawn),0,53*,2,.
CC(=O)NCCC(=O)NCc1ccc(F)cc1,9,9,-4,5
O=c1c2cc(N3CCOCC3)ccc2[nH]c(=S)n1Cc1ccc(Cl)cc1,0,40*,1,2
Cc1cc(C)c(S(=O)(=O)NCC23C=CC(O2)C2C(=O)N(c4ccccc4)C(=O)C23)c(C)c1 (stereo not drawn),-7,3,1,.
Cc1nnc(SCC(=O)Nc2ccccc2NC(=O)CSc2nnc(C)s2)s1,-5,6,6,5
CCc1cc2c(=O)c(-c3nc4ccccc4[nH]3)coc2c(CN2CCC(C)CC2)c1O,-10,.,.,6
O=C(Nc1nnc(-c2ccc3c(c2)CCCC3)o1)c1ccc(Cl)cc1Cl,-2,30,85*,6

# From PubChem
